Screen size: about 360,000 compounds; about 2,600 (0.72%) were called active. Roughly 5% stayed inconclusive and do not appear here. The entries come from a sample that favours actives as a whole. Unmarked numbers belong to inactive results. The call rests on the fitted dose curve; in most records, active means well fitted inhibition curve with a large enough effect; inconclusive means small, poorly fitted or top-dose-only effect; inactive means no such curve, though single readings can be large or run the other way.
On the % scale 0 is the no-effect control and ±100 the full control effect; potency means the concentration at half of the fitted maximal effect.

The nature of the experiment: Primary qHTS for Inhibitors of ATXN expression. Further: nearly all actives have a fitted effect of over 55% in size. Conditions: HEK-293 ATXN2-luciferase reporter, luminescence, 24 h; series mostly up to 57 µM; activity change, negative = inhibition: at the top concentration. An excerpt:
University of Utah School of Medicine, Salt Lake City, Utah
Spinocerebellar ataxia type 2 (SCA2) is a multisystem neurodegenerative disease caused by a dominantly acting mutation leading to expansion of a polyQ domain in the ataxin-2 protein (ATXN2). SCA2 patients develop progressive ataxia and later lose function in other neuronal systems. Prominent parkinsonian signs develop in some patients. Like many neurodegenerative disorders, no symptomatic or disease-modifying treatments are known.
The primary objective of the proposed research is to identify compounds inhibiting ATXN2 expression and to test them for efficacy in SCA2 mouse models. We have developed a cell-based assay paired with an in vivo mouse model using identical luciferase expression constructs. This approach takes advantage of an ATXN2-luciferase transgene, with the luciferase gene flanked by the upstream and downstream portions of the ATXN2 gene. Here we describe a 5-7 dose quantitative high thoroughput screen (qHTS) for compounds lowering ATXN2 expression. We screened the NIH Molecular Libraries Small Molecule Repository (MLSMR) and NCGC's mechanistically annotated (MIPE) and drug repurposing (NPC) collections of compounds for lowering expression of an ATXN2-luciferase reporter in HEK-293 cells. The assay is a multiplexed cell viability assay to ensure target reduction in the absence of cytotoxicity. Secondary qHTS assays included a CMV-luciferase reporter expressed in HEK-293 cells as well as a biochemical assay using recombinant luciferase to detect inhibitors of the reporter enzyme. Compounds that inhibit ATXN2 expression but is not cytotoxic were selected for confirmatory and secondary screens.
PROTOCOL TABLE (as described by Inglese J, Shamu CE and Guy RK. 2007)
SEQUENCE No. (e.g., 1, 2, 3, etc.); […] (e.g., Cells, Incubation, Reagent, etc.); VALUE; DESCRIPTION.
1; Cells; 4 uL; white, solid bottom, 1536-well Greiner assay plate.
2; Incubation; 2 hr; 37 degree C in 5% humidified CO2.
3; Compounds; 23 nL; Kalypsis pintool (Wako USA) equipped with a 1536-well pin head.
4; Incubation; 24 hr; 37 degree C in 5% humidified CO2.
5; Reagent; 1 uL; Gly-Phe-7-Amino-4-trifluoromethylcoumarin.
6; Incubation; 30 min; 37 degree C in 5% humidified CO2.
7; Detection; Fluorescence; ViewLux plate reader (PerkinElmer).
8; Reagent; 3 uL; SteadyGlo luciferase solution (Promega).
9; Incubation; 5 min; room temperature.
10; Detection; Luminescence; ViewLux plate reader (PerkinElmer).
NOTES (numbers refer to Sequence numbers above)
1. S2 cells expressing ATXN2-luciferase reporter were suspended in phenol-red free DMEM and dispensed in assay plates using a Multidrop Combi dispenser (Thermo Fisher Scientific).
2. Assay plates were incubated. Evaporation was prevented by covering assay plates with metal lids containing holes to allow gas diffusion.
3. Compounds were added in a dose response manner with the final concentrations of 57, 11.4, 2.28, 0.46, 0.091, 0.018, 0.0037 uM. Vehicle-only plates, with DMSO being pin-transferred to columns 5-48, were inserted uniformly at the beginning and the end of each library to monitor and record any shifts in assay performance.
5. 125 uM Gly-Phe-7-Amino-4-trifluoromethylcoumarin (MP Biomedicals) working concentration was used at a final concentration of 25 uM.
7. To assess cell viability; the assay plates were read using the ViewLux high-throughput CCD imager (PerkinElmer), wherein single end-point fluorescence measurement was acquired (excitation 405/10; emission 540/25 nm).
8. Detection reagent SteadyGlo Luciferase (Promega) was added to the assay plate.
10. Luminescence is then measured on the ViewLux imager equipped with a clear emission filter using a 2 sec exposure. All screening operations were performed on a fully integrated robotic system (Kalypsys) containing one RX-130 and two RX-90 anthropomorphic robotic arms (Staubli).
[…]
Background: qHTS replaces the single test concentration by a dilution series.
For `CCOc1cc2[nH]c(=O)n(Cc3ccc(C(=O)NCCN(CC)CC)cc3)c(=O)c2cc1OCC`, the “activity change, negative = inhibition” value was -1.01%.
Consider `O=C(NC1CCCCC1)c1ccc(Cn2c(SCc3ccccc3)nc3cccnc32)cc1`, for which the “activity change, negative = inhibition” value is 6.62%.
On to `CCN(CC)CCNC(=O)c1c(C)[nH]c(C=C2C(=O)Nc3ccc(F)cc32)c1C`, for which the Potency is 44.4 µM (active).
For the molecule `CN(O)C(=S)c1ccccc1`, the Potency is 3.98 µM (active).
Regarding `O=C1CC(c2nnc(Cc3ccc(Cl)cc3)o2)CN1c1ccccc1` (centres undefined), the “activity change, negative = inhibition” value was -6.28%.
`CCc1ccc2c(c1)NC(=O)C2(C)Cc1ccc(OC(F)(F)F)cc1` (centres undefined): the Potency was 25.1 µM (active).
For `CC=C(C(=CC)c1ccc(O)cc1)c1ccc(O)cc1`, the “activity change, negative = inhibition” value was -13.1%.
The same measure, in the same setting: then `CCC(=O)Nc1nnc(S(=O)(=O)N2CCCc3ccccc32)s1`, with 6.98%; and `Cc1ccc(C)c(N2CCN(C(=O)C3CCC(CNS(=O)(=O)c4cccs4)CC3)CC2)c1` (centres undefined), with -3.18%.
Turning to `CC(=O)N1CCCc2cc(S(=O)(=O)N3CCCC(C(=O)N4CCN(c5cccc(Cl)c5)CC4)C3)ccc21` (centres undefined), the Potency was 28.2 µM (active).
`COc1ccc(OC)c(-c2nc(C(N)=O)c3c(n2)n(-c2ccc4c(c2)OCO4)c(=O)n3C)c1`: the “activity change, negative = inhibition” value is 4.99%.
Turning to `Cc1nn(Cc2ccccc2Cl)c(C)c1NC(=O)Cn1nc([N+](=O)[O-])c(Cl)c1C`, the “activity change, negative = inhibition” value was -2.31%.
The same measure, in the same setting: then `CCc1cc2c(-c3ccccc3)cc(=O)oc2c2c1OCN(Cc1ccc(C)cc1)C2`, with 10.3%.
Turning to `Cc1cccc(C)c1NC(=O)c1ccc(N)cc1`, the “activity change, negative = inhibition” value was 9.21%.
Take `COc1ccc(Cc2nc3ccc(C(=O)NCc4ccccc4Cl)cc3o2)cc1`: the “activity change, negative = inhibition” value is 0.129%.
On to `COc1ccc(Cc2nnc(N/N=C/c3ccccc3O)[nH]c2=O)cc1OC`, for which the Potency was 3.55 µM (active).
For `Cc1cc(C)n(-c2c(F)c(F)c(COC(=O)c3ccccc3)c(F)c2F)n1`, the “activity change, negative = inhibition” value was 5.42%.
As for `O=[N+]([O-])c1ccc(C=Nc2ccc(Cl)cc2Cl)s1`, the Potency is 12.6 µM (active).
`CC(=O)OC[C@@H]1O[C@@H](n2ccc(=O)[nH]c2=O)[C@H](OC(C)=O)[C@H]1OC(C)=O`: the “activity change, negative = inhibition” value is -15.2%.
Still for that read-out and setting: then `NC(=O)CSc1oc(-c2cccs2)nc1S(=O)(=O)c1ccccc1`, with 4.16%.
For the molecule `CCC1CCCCN1Cc1c(O)ccc2c(=O)c(Oc3ccccc3Cl)c(C(F)(F)F)oc12` (centres undefined), the “activity change, negative = inhibition” value was -0.396%.
The same measure, in the same setting: under `N=C1C(c2nc3ccccc3s2)=C(O)CN1NC(=O)c1ccc([N+](=O)[O-])cc1` stands -35.5%.
Consider `CCOC(=O)c1cc2c(=O)n3ccccc3nc2n(Cc2ccco2)c1=NC(=O)c1ccc(F)cc1`, for which the “activity change, negative = inhibition” value was 3.51%.
The same measure, in the same setting: then `COC(=O)c1sc(NC(=S)NC(=O)c2ccc(C)cc2)nc1C`, with 17.5%; and `CCOc1ccc(Nc2oc(/C=C/c3ccc(F)cc3)nc2C#N)cc1`, with -1.28%.
For the molecule `Fc1ccc(-n2ncc3c(Nc4ccc(Oc5ccccc5)cc4)ncnc32)cc1`, the “activity change, negative = inhibition” value is 17.8%.
For the molecule `O=C(CSc1oc(-c2ccco2)nc1S(=O)(=O)c1ccc(Cl)cc1)c1ccccc1`, the “activity change, negative = inhibition” value was -10.6%.
Same read-out and setting: then `CC(CN1CCCCC1)OC(=O)c1ccccc1Cl` (centres undefined), with -8.37%; and `O=C(CSc1ncn[nH]1)Nc1ccc(Br)cc1Br`, with 20.4%; and `CC(C)c1ccc(NC(=O)c2ccc(Cn3nc(N4CCN(c5ccccc5)CC4)ccc3=O)o2)cc1`, with 0.267%.
Consider `CN1C(=O)C[C@H](C(=O)N[C@@H](Cc2cnc[nH]2)C(=O)N2CCC[C@@H]2C(N)=O)NC1=O`, for which the “activity change, negative = inhibition” value was 2.37%.
In the case of `O=C(/C=C/c1ccc([N+](=O)[O-])o1)NNC(=O)c1ccc(F)cc1`, the Potency was 6.31 µM (active).
Regarding `CC[C@]12C=CCN3CC[C@@]4(c5cc([C@@]6(C(=O)OC)C[C@H]7C[C@@H](C(C)(F)F)CN(Cc8c6[nH]c6ccccc86)C7)c(OC)cc5N(C)[C@H]4[C@@](O)(C(=O)OC)[C@H]1OC(C)=O)[C@@H]32`, the “activity change, negative = inhibition” value is -15%.
With `CCCCC[C@H](C)N1C[C@@H](COCc2ccccc2)Oc2cc(N3CC[C@@H](N(C)C)C3)ccc2S1(=O)=O`, the Potency was 31.6 µM (active).
Regarding `Cc1ccc(S(=O)(=O)c2nc(-c3cccs3)oc2NCc2cccnc2)cc1`, the “activity change, negative = inhibition” value is -0.794%.
Take `Cc1ccc(S(=O)(=O)N2CCc3cc(C(=O)Nc4ccc(Cl)cc4C)ccc32)cc1`: the “activity change, negative = inhibition” value was 2.14%.
Turning to `CCCCC(=O)NC(c1ccc(OC)c(OC)c1)c1ccc2cccnc2c1O` (centres undefined), the Potency is 5.01 µM (active).
As for `O=C1NCCc2[nH]c(-c3ccncc3)cc21`, the Potency was 6.11 µM (active).
Consider `COc1cc(C=CC(=O)O)ccc1O`, for which the “activity change, negative = inhibition” value is -4.31%.
Still for that read-out and setting: under `COc1ccc(-c2cc(-c3ccccc3)nc3c2COc2ccc(Cl)cc2-3)cc1` stands 0.0064%; under `CN(C)CCN(C(=O)C1CCCCC1)c1nc2cc3c(cc2s1)OCO3`, -25.9%.
Regarding `Cc1cc(-n2nc(C)cc2C)n2ncc(-c3ccccc3)c2n1`, the “activity change, negative = inhibition” value is 22.1%.
In the case of `COc1cccc(CNC(=O)C(=O)NCC(c2cccs2)S(=O)(=O)c2ccccc2)c1` (centres undefined), the “activity change, negative = inhibition” value is -24.1%.
Regarding `COc1cccc(NC(=O)c2ccc3nc(CCc4ccccc4)oc3c2)c1`, the “activity change, negative = inhibition” value is 15.2%.
For the molecule `CCCNC(=O)CCC(=O)N1Cc2ccccc2Oc2ncccc21`, the “activity change, negative = inhibition” value is -2.06%.
Still for that read-out and setting: under `COc1cccc(C(=O)NCC(=O)OCc2cc(=O)n3ccsc3n2)c1` stands -2.63%; under `COc1cccc2[nH]c(C(=O)NCCc3ccccc3)cc12`, 32.6%.
The same measure, in the same setting: then `Cc1cc(Nc2cccc(C(F)(F)F)c2)nc2ccc(NC(=O)c3ccc(=O)[nH]c3)cc12`, with -12.6%; and `O=C(NC1CCCC1)C1CCN(C(=O)Nc2cccc(Cl)c2)CC1`, with -2.76%.

Source of the values: PubChem BioAssay AID1745845 (National Center for Advancing Translational Sciences (NCATS), 2022).
